Measured values published in PubChem BioAssay AID588501 (NMMLSC, 2011).
In all, about 360,000 compounds went through this assay and about 420 (0.12%) were called active. No stated cut-off is given here; in the data, active means inhibition above about 30%; inconclusive means no clear call, values can overlap the other calls; inactive means below that. The full list was thinned out, with actives kept by preference.

The compounds below were run against Lethal factor (Bacillus anthracis) (UniProt P15917) (assay: Bacillus anthracis LF protease inhibitors, primary screen, biochemical, multiplex microsphere, MLPCN library (AID 588501; further: plate controls were buffer without enzyme for full effect and enzyme alone for no effect)). Settings: multiplex microsphere protease cleavage assay, at 10 µM, stronger effect = higher value.
Chain of Lethal factor (Bacillus anthracis) (P15917 whole entry, looked up): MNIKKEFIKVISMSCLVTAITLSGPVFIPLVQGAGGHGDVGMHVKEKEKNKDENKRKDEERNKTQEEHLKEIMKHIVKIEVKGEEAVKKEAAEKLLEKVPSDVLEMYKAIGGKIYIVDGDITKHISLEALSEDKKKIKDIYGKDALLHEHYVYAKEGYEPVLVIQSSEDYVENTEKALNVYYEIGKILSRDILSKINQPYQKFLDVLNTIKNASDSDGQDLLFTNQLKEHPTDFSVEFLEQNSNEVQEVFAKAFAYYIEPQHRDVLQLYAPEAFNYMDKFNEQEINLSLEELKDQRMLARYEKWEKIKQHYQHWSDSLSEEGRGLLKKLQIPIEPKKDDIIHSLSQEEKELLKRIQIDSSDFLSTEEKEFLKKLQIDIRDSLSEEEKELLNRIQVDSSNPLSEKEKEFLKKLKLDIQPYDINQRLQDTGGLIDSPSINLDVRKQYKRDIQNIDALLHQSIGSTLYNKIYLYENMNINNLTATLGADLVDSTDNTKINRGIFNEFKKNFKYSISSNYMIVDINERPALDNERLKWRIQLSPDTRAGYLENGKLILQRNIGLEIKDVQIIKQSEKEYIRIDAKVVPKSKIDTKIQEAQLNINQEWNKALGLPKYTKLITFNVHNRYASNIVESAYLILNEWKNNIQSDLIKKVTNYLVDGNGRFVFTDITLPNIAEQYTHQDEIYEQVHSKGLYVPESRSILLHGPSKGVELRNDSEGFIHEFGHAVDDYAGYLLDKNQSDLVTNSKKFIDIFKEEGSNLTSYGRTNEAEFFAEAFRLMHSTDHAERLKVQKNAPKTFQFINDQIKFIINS

Row | SMILES | inhibition
1 | C=CCN(Cc1nc(-c2cc(OC)c3c(c2)OCO3)oc1C)C1CCS(=O)(=O)C1 (stereo not given) | -1.3% (inactive)
2 | COCc1cc(=O)[nH]c(-c2ccc(C(F)(F)F)cc2)n1 | 13.9% (inactive)
3 | O=C(NCc1ccccc1Cl)NC(=O)c1csc([N+](=O)[O-])c1 | -4.7% (inactive)
4 | CCCCC(CC)CNCc1cccn1CCN1CCOCC1 (stereo not given) | 9% (inactive)
5 | CN1C(=O)/C(=C\c2ccc(-c3ccccc3)o2)SC1=S | 30.1% (active)
6 | Cc1noc(C)c1CSc1nnc2ccc3ccccc3n12 | -0.1% (inactive)
7 | COc1ccc(-c2nc3ccccc3n2CCC(C)C)cc1OC | 0.7% (inactive)
8 | O=C1N[C@@H](Cc2ccccc2)C(=O)N2[C@H]1C[C@]1(Br)c3ccccc3N(S(=O)(=O)c3ccccc3)[C@H]21 | -0.3% (inactive)
9 | O=C(Nc1cccc(F)c1)[C@@H]1CCCN1 | 41.3% (active)
10 | COc1ccc(CN2CC(C(=O)NCCN3CCN(c4ccccc4F)CC3)CC2=O)cc1 (stereo not given) | -1.5% (inactive)
11 | CCOC(=O)c1ccc(NC(=S)N2CCN(c3ccccn3)CC2)cc1 | -15.7% (inactive)
12 | COCC(C)NCc1cc(Br)ccc1OC (stereo not given) | -4.9% (inactive)
13 | Cc1ccc(NS(=O)(=O)c2ccc(-c3coc(C)n3)cc2)c(C)c1 | -2% (inactive)
14 | NS(=O)(=O)c1ccc(-c2ccc(/C=C3\SC(=O)NC3=O)o2)cc1 | -4.1% (inactive)
15 | O=C(c1ccc(Cl)cc1)N1N=C(c2ccccn2)CC1(O)C(F)(F)F (stereo not given) | -6.7% (inactive)
16 | O=C(CN1CCN(c2ccccc2O)CC1)NC(=O)NCc1ccccc1 | 50.8% (active)
17 | CCc1ccccc1NC(=S)Nc1cc(OC)c(NC(=O)C(C)C)cc1OC | 5.6% (inactive)
18 | CCOC(=O)[C@H]1[C@H]2COc3ccc(C)cc3[C@@H]2N2C(=O)CN(Cc3ccc(F)cc3)C(=O)[C@@]12C | -3.6% (inactive)
19 | Cc1cc(C)c(CN2CCN(C(=O)Cn3ccc(NC(=O)OCc4ccccc4)nc3=O)CC2)c(C)c1 | -0.5% (inactive)
20 | CC(C)(C)OC(=O)NC(Cc1ccccc1)C(=O)NC(CSC1CCCCO1)C(=O)NN (stereo not given) | 39.5% (active)
21 | COc1cc(/C=C2\SC(=O)NC2=O)ccc1OCc1ccc(Cl)nc1 | 0.2% (inactive)
22 | CCOC1=C2[C@H]([C@H]3C(=O)N(c4ccccc4)C(=O)[C@H]3C1)[C@@H](c1ccccc1)N(S(=O)(=O)c1ccc(C)cc1)[C@H]2c1ccccc1 | 4.4% (inactive)
23 | NC1=NC(=O)S/C1=C\c1ccc(O)cc1 | -0.1% (inactive)

Row | SMILES | inhibition
24 | Cc1ccc2c(c1)C(O)(CC(=O)c1cccnc1)C(=O)N2 (stereo not given) | -1.9% (inactive)
25 | O=C(C[n+]1cc(Br)cc2ccccc21)c1ccc(F)cc1 | 36.5% (active)
26 | COCCNC(=O)C(c1ccc(O)cc1)N(C(=O)CCC(=O)Nc1nccs1)c1ccc(C)cc1 (stereo not given) | -7% (inactive)
27 | CC(=O)Nc1ccc(Oc2ccc3c(c2)C(=O)NC3=O)cc1 | 30.3% (active)
28 | Cc1c(Cl)c([N+](=O)[O-])nn1CC(=O)NCC1CCCO1 (stereo not given) | -2.9% (inactive)
29 | Cc1cc(C)c2nc(SCC(=O)N(C)C3CCS(=O)(=O)C3)cc(C)c2c1 (stereo not given) | 0.4% (inactive)
30 | Cc1ccc2cc(CCNC(=O)c3c(-c4ccccc4Cl)noc3C)c(=O)[nH]c2c1 | -10.3% (inactive)
31 | N#CC(Cc1cc2ccccc2n1S(=O)(=O)c1ccccc1)OCc1ccccc1 (stereo not given) | -10.4% (inactive)
32 | CNC(=O)c1c(NC(NC(=O)c2ccco2)C(=O)c2ccc(Cl)cc2)sc2c1CCCC2 (stereo not given) | -4.6% (inactive)
33 | CC1=NNC(=O)C1CCC(=O)N/N=C\c1ccc(Cl)c(Cl)c1 (stereo not given) | -7.6% (inactive)
34 | O=C(Nc1nnc(C2CC2)s1)C1=NN(C2CCS(=O)(=O)C2)C(=O)CC1 (stereo not given) | 1.6% (inactive)
35 | COc1ccccc1N1CCN(CC(=O)NC(=O)NCc2ccco2)CC1 | 2.9% (inactive)
36 | CC(=O)Nc1ccc(NC(=O)c2ccc3c(c2)C(=O)N(c2ccccc2C)C3=O)cc1 | 0.3% (inactive)
37 | COc1ccccc1C1CCN(C(=S)Nc2ccc(Br)cc2)CC1 | 49.5% (active)
38 | COc1cc(S(=O)(=O)N2CCN=C2c2ccccc2)ccc1Cl | -0.6% (inactive)
39 | CC(=O)NCCC(=O)Nc1cc(S(=O)(=O)N2CCCCC2)ccc1Oc1cccc(C)c1 | -3.6% (inactive)
40 | CCCCNc1ccc(C(=O)Nc2cccc(C)n2)cc1[N+](=O)[O-] | -4.4% (inactive)
41 | COCCn1nnnc1CN1CCC(NC(=O)Nc2cccc(OC)c2)CC1 | 0.1% (inactive)
42 | COc1ccc(Br)cc1CNCCc1cccc(Cl)c1 | 43.6% (active)
43 | CCOC(=O)N1CCN(C(=O)c2ccc3c(=O)n(CCc4ccc(OC)c(OC)c4)c(=O)[nH]c3c2)CC1 | -2.6% (inactive)
44 | CCCCC(CC)CNC(=O)C(=O)C1C(=O)Nc2ccccc21 (stereo not given) | -2.2% (inactive)
45 | CCN(CC(=O)Nc1ccccc1C(F)(F)F)C(=O)CSCc1c(C)noc1C | 2.2% (inactive)
46 | O=C(N/C(=C\c1ccc([N+](=O)[O-])cc1)C(=O)N1CCCCC1)c1ccco1 | 14.4% (inactive)

Row | SMILES | inhibition
47 | CCC(CC)C(=O)Nc1cc(C(=O)OC)cc(C(=O)OC)c1 | -1.3% (inactive)
48 | O=S(=O)(NC1CCCC1)c1ccc(-n2cnnn2)cc1 | -2% (inactive)
49 | O=C(NCc1ccccc1)C1C(=O)N(Cc2ccccc2)C(=O)C1C1(O)CCCC1 (stereo not given) | 1.3% (inactive)
50 | CN(Cc1cn(Cc2ccc(C(F)(F)F)cc2)nn1)C1CN(Cc2cn(Cc3ccc(C(F)(F)F)cc3)nn2)S(=O)(=O)C1 (stereo not given) | -0.1% (inactive)
51 | COc1ccccc1N(CC(=O)Nc1c(C)n(C)n(-c2ccccc2)c1=O)S(=O)(=O)c1ccccc1 | -3.9% (inactive)
52 | CCOC(=O)C1CCCN(S(=O)(=O)c2ccc(-n3cnnn3)c(C)c2)C1 (stereo not given) | 2.9% (inactive)
53 | O=C(O)c1ccc(S(=O)(=O)N2CCC(Cc3ccccc3)CC2)cc1 | -1.5% (inactive)
54 | CN(CC(=O)NCCc1ccccc1)S(=O)(=O)c1cnc[nH]1 | -0.9% (inactive)
55 | COC(=O)CNS(=O)(=O)c1ccc(Cc2ccc(S(=O)(=O)NCC(=O)OC)cc2)cc1 | -2.1% (inactive)
56 | O=[N+]([O-])c1ccc(C(S(=O)(=O)Cc2ccccc2)S(=O)(=O)Cc2ccccc2)cc1 | -1.4% (inactive)
57 | CNC[C@H]1Oc2c(NC(=O)C3CCCCC3)cccc2C(=O)N([C@H](C)CO)C[C@@H]1C | -2.2% (inactive)
58 | CCC(C)(C(=O)Nc1ccccc1C)N(C(=O)CNC(C)=O)c1ccc(C)cc1 (stereo not given) | 0.5% (inactive)
59 | CCOc1ccc(CCNC(=O)C2=C(C)C(=O)OC23CCC(C)CC3)cc1OCC (stereo not given) | 1.1% (inactive)
60 | O=C(NCc1ccncc1)C(=O)NCC1OCCN1S(=O)(=O)c1ccc(Br)cc1 (stereo not given) | -6.7% (inactive)
61 | CCOC(=O)C1CCN(Cc2coc3ccc(Cl)cc3c2=O)CC1 | 0.9% (inactive)
62 | CCc1nc2ccc(C(=O)NC3CCN(Cc4ccccc4)CC3)cn2c1N(C)CCN1CCOCC1 | -2.5% (inactive)
63 | COC(=O)c1ccc2nc(-c3ccc(C)cc3)c(Cc3ccc(OC)cc3C)n2c1 | 2.1% (inactive)
64 | Cc1ccc(C(=O)O)cc1-c1ccc(/C=C2\SC(=O)N(CC(=O)Nc3ccc4c(c3)OCO4)C2=O)o1 | -2.8% (inactive)
65 | CCCC(NC(=O)c1ccccc1)c1nc2ccccc2n1Cc1ccc(C(=O)OC)o1 (stereo not given) | -3.6% (inactive)
66 | COc1ccc(N(CC(=O)NCCSCc2cccc(Cl)c2)S(C)(=O)=O)cc1 | 34.3% (active)
67 | O=C1N[C@@H](Cc2ccccc2)C(=O)N2[C@@H]3N(S(=O)(=O)c4ccc(F)cc4)c4ccccc4[C@]3(Br)C[C@@H]12 | -0.7% (inactive)
68 | COc1ccc(Br)cc1CN(C)CC(=O)Nc1cc(Cl)cc(Cl)c1 | -3.4% (inactive)
69 | O=C(/C=C(O)/C=C/c1ccc(O)cc1)/C=C/c1ccc(O)cc1 | 31.4% (active)

Row | SMILES | inhibition
70 | O=C(NCC(c1ccco1)N1CCc2ccccc21)c1cccc(F)c1 (stereo not given) | -3.6% (inactive)
71 | COc1ccc(CNC(=O)C(NS(=O)(=O)c2cccc3nsnc23)C(C)C)cc1 (stereo not given) | 0.7% (inactive)
72 | Cc1ccc(NC(=O)C2CCN(S(=O)(=O)c3ccc4c(c3)NC(=O)CO4)CC2)cc1C | 1.3% (inactive)
73 | Cc1ccc(CSCCNC(=O)CN(c2ccc(F)cc2)S(C)(=O)=O)cc1 | 3% (inactive)
74 | CCC(=O)Nc1cccc(NC(=O)CSc2nnnn2C2CCCC2)c1 | 3.1% (inactive)
75 | COc1ccc(CCNC(=O)CN(c2ccccc2)S(C)(=O)=O)cc1 | 3.6% (inactive)
76 | COc1cc(NS(=O)(=O)c2ccc(NC(=O)CN3C(=O)c4ccccc4C3=O)cc2)ncn1 | -2.5% (inactive)
77 | Cc1nccn1-c1ccc(NC(=O)[C@H]2O[C@@H](n3cnc4c(N)ncnc43)[C@H](O)[C@@H]2O)cc1 | 0.8% (inactive)
78 | Nc1ncnc2c1cnn2C1CC(O)C(CO)O1 (stereo not given) | -1.1% (inactive)
79 | Cc1c(Br)ccc(NC(=O)COc2ccccc2C(N)=O)c1C | 0.9% (inactive)
80 | O=C(O)c1ccc(N/N=C/c2ccc3ncccc3c2)cc1 | -1.5% (inactive)
81 | CCN(C(=O)COC(=O)c1ccccc1O)c1cccc2ccccc12 | -1.8% (inactive)
82 | CCC1CCc2c(sc(NC(C)=O)c2C#N)C1 (stereo not given) | 2.5% (inactive)
83 | CCOc1cc(/C=C(/C#N)c2ccc(Cl)cc2)cc(Cl)c1OCC(=O)O | 2.5% (inactive)
84 | COc1ccccc1NC(=S)N1CCC(NC(=O)C23CC4CC(CC(C4)C2)C3)CC1 | -7.9% (inactive)
85 | Cc1cc2nc(SCCN3CCOCC3)[nH]c2cc1C | 7.8% (inactive)
86 | CN1/C(=c2/s/c(=C3/C(=O)N(c4ccccc4)NC3=Nc3ccccc3)n(C)c2=O)C(C)(C)c2ccccc21 | -14.6% (inactive)
87 | CC(C)N(C(=O)Cn1cc(SCC(=O)N2CCCC2)c2ccccc21)C(C)C | -0.2% (inactive)
88 | COC(=O)Cc1ccc(N(Cc2ccccc2F)S(=O)(=O)c2ccc(Br)cc2)cc1 | -0.1% (inactive)
89 | COCCn1c(N)c(NCc2ccccc2)c(=O)[nH]c1=O | -3.2% (inactive)
90 | CCCCC(=O)Nc1ccc2c(c1)C(=O)NC2=O | -3.5% (inactive)
